This note sets out measurements from PubChem BioAssay (NCATS).

Records with an inconclusive call do not appear. Unmarked numbers belong to inactive results. The source made the active and inactive calls. Calls come from the whole dose curve; as a rule, active = well fitted cell-killing curve with a large enough effect; inconclusive = small, poorly fitted or top-dose-only effect, or effect the other way; inactive = flat fitted curve, though single readings scatter.
% is set by controls: 0 for no effect and ±100 for the full control effect; potency is the fitted concentration of half-maximal effect.

The first assay relates to PA-1. As to the kind of experiment: Primary qHTS to identify gynecologic anti-cancer compounds using libraries of approved drugs and bioactive compounds (AID 1345084). Note: nearly all actives have a fitted effect of over 55% in size. To be noted: Gynecologic cancer cell panel viability, ATPlite luminescence, 48 h; series mostly up to 57.5 µM; activity change, negative = cytotoxicity: at the top concentration. The essentials: (§1)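 Cytotoxicity screen measuring ATP content by luciferase luminescence. Each compound is applied at five concentrations for 48 h at 37 C with 5% CO2.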
In general terms: Quantitative high-throughput screening tests each substance at several concentrations.
Consider `CCC/C=C/C(=O)O[C@H]1CC(C)(C)CC2[C@@]13[C@H](O)C[C@]1(C)[C@@]2(CCC2[C@@]4(C)CC[C@H](O[C@@H]5O[C@H](C(=O)O)[C@@H](O)[C@H](O[C@@H]6O[C@H](CO)[C@H](O)[C@H](O)[C@H]6O[C@@H]6O[C@@H](C)[C@H](O)[C@@H](O)[C@H]6O[C@@H]6OC[C@](O)(CO)[C@H]6O)[C@H]5O[C@@H]5O[C@H](CO)[C@H](O)[C@H](O)[C@H]5O)C(C)(C)C4CC[C@]21C)O[C@H]3O` (some centres not stated), for which the activity change, negative = cytotoxicity is -0.263% [at 6.55 µM].
Consider `O=S(=O)(N[C@H]1CCCC[C@@H]1N1CCOCC1)c1ccc(Cl)cc1`, for which the “activity change, negative = cytotoxicity” value is 1.71%.
As for `C[C@@H]1O[C@@H](O[C@H]2[C@H](O[C@H]3CC[C@@]4(C)C(CC[C@]5(C)C4C=C[C@]46OC[C@@]7(CCC(C)(C)C[C@H]74)[C@@H](O[C@@H]4O[C@@H](C)[C@H](O)[C@@H](O)[C@H]4O)C[C@]65C)[C@]3(C)CO)O[C@H](CO)[C@@H](O)[C@@H]2O[C@@H]2O[C@H](CO)[C@@H](O)[C@H](O)[C@H]2O)[C@H](O)[C@H](O)[C@H]1O` (some centres not stated), the activity change, negative = cytotoxicity was 2.51% [at 11.6 µM].
As for `Fc1ccc(-c2nc(-c3ccccc3F)[nH]c2-c2ccncc2)cc1`, the “activity change, negative = cytotoxicity” value is 6.53%.
Regarding `CC(=O)OC1CC(O)(C(C)C)C2C(OC(=O)c3ccc(O)cc3)C=C(C)C(=O)CC12C` (configuration not stated), the “activity change, negative = cytotoxicity” value is 2.81% [at 25.3 µM].

Another assay relates to SKOV3. Described as above. To be noted: Gynecologic cancer cell panel viability, ATPlite luminescence, 48 h; series mostly up to 57.5 µM; activity change, negative = cytotoxicity: at the top concentration. The essentials: as §1
Background: ATP-based viability assays read luminescence as a measure of living cells.
Regarding `COc1cc(N2CCC(N)CC2)ccc1Nc1ncc(Cl)c(-c2c[nH]c3ccccc23)n1`, the Potency is 5.01 µM (active).
As to `N#Cc1ccc(Nc2nc(-c3ccc(O)cc3O)cs2)cc1C(F)(F)F`, the Potency was 8.91 µM (active).
Consider `COc1cc2ncnc(Nc3ccc(F)c(Cl)c3)c2cc1O`, for which the “activity change, negative = cytotoxicity” value is 6.16%.
`COC1CC(O[C@H]2CC[C@]3(C)C4CC[C@]5(C)C(C6=CC(=O)OC6)=CCC56OC46CC[C@@H]3C2)OC(C)C1O[C@@H]1O[C@H](CO[C@@H]2O[C@H](CO)[C@@H](O)[C@H](O)[C@H]2O)[C@@H](O)[C@H](O)[C@H]1O` (some centres not stated): the Potency was 3.16 µM (active).
For the compound `C#CCOc1ccc2c(c1)c(-c1ccc(C(C)C)cc1)nc(=O)n2C(C)C`, the “activity change, negative = cytotoxicity” value was -1.48%.
For the compound `Cc1cn(CCN2CCN(c3ccccc3-c3cc(C#N)cc(C(=O)NCCCN4CCCC4)c3)CC2)c2ccccc12`, the “activity change, negative = cytotoxicity” value was -22%.
As for `CCCc1cc2c(N3CCN(C4=NCC(C)(C)S4)CC3)ncnc2s1`, the Potency is 25.1 µM (active).
Consider `CCNC1(C(N)=O)CN(c2nc(C)nc3c(-c4ccc(Cl)cc4)c(-c4ccccc4Cl)nn23)C1`, for which the “activity change, negative = cytotoxicity” value was -9.13%.
As to `CCC(C)CNCC(=O)N1CCc2sccc2C1COc1cccc(C)c1` (configuration not stated), the “activity change, negative = cytotoxicity” value was -6.8%.
In the case of `C#Cc1cccc(Nc2nc3cc(C(=O)O)ccc3c3cncnc23)c1`, the “activity change, negative = cytotoxicity” value was -21.3%.
Turning to `Cn1nc(-c2ccc(C(F)(F)F)cc2)nc2c(=O)n(C)c(=O)nc1-2`, the Potency was 17.8 µM (active).
Turning to `Cn1ncc(Cl)c1-c1cc(C(=O)N[C@H](CN)Cc2ccc(F)c(F)c2)sc1Cl`, the Potency was 14.1 µM (active).
Turning to `O=C1COC2(CCN(S(=O)(=O)c3ccc(-c4ccc5cccnc5c4)cc3)CC2)CN1C1CC1`, the “activity change, negative = cytotoxicity” value is 8.21%.
Still for that read-out and setting: to `O=C(NCCN1CCOCC1)c1cc2c(Oc3ccc(NC(=O)C4(C(=O)Nc5ccc(F)cc5)CC4)cc3)ccnc2[nH]1` belongs -21.3%.
With `C#CC(=O)N(c1ccc(OC)cc1OC)C(C(=O)NCC(=O)OCC)c1cccs1` (configuration not stated), the Potency is 3.16 µM (active).
`C/C=C(\C)C(=O)OC1C(C)C2(O)C(C=C(CO)CC3(O)C(=O)C(C)=CC32)C2C(C)(C)C12OC(C)=O` (configuration not stated): the “activity change, negative = cytotoxicity” value was -2.44% [at 25.3 µM].
Same read-out and setting: the result for `CC1=C(c2ccc(NC(=O)c3c(F)cccc3F)cc2)CN(c2nccs2)CC1` reads -13%; that for `O=S(=O)(Nc1ccccc1N1CCCCC1)c1ccc(Cl)s1`, 0%; that for `Cc1cccc(-c2[nH]ncc2-c2ccnc3ccccc23)n1`, -31.2%.
For `COc1ccc([C@H]2OC[C@H]3O[C@@H](O[C@H]4[C@@H]2NC[C@@H]4O)[C@H](O)[C@H]3O)cc1`, the Potency was 3.98 µM (active).
Consider `C[C@@H]1O[C@@H](O[C@H]2[C@@H](OC(=O)[C@]34CCC(C)(C)CC3C3=CCC5[C@@]6(C)C[C@H](O)[C@H](O[C@@H]7O[C@H](CO)[C@@H](O)[C@H](O)[C@H]7O[C@@H]7OC[C@@H](O)[C@H](O)[C@H]7O)[C@@](C)(C(=O)O)C6CC[C@@]5(C)[C@]3(C)CC4)OC[C@H](O)[C@@H]2O)[C@H](O)[C@H](O)[C@H]1O[C@@H]1OC[C@@H](O)[C@H](O)[C@H]1O` (some centres not stated), for which the activity change, negative = cytotoxicity is -18.3% [at 6.55 µM].
As to `C/C1=C/CCC2=CC(OC2=O)C(C)(C)/C=C/C1=O` (configuration not stated), the Potency is 12.6 µM (active).
